# PubChem BioAssay (Tox21)
# Records with an inconclusive call do not appear. Where a call stands in place of a potency, no number is given. The source made the active and inactive calls. Calls follow the shape of the dose curve; as a rule, active = well fitted cell-killing curve with a large enough effect in the repeat runs; inconclusive = weak or mixed curves, or effect the other way; inactive = flat fitted curve, though single readings scatter.
# Assay: qHTS assay to identify small molecule antagonists of the constitutive androstane receptor (CAR) signaling pathway - cell viability counter screen (AID 1224837); also: nearly all actives have a fitted effect of over 45% in size
# Settings: HepG2-CYP2B6-hCAR viability, CellTiter-Fluor, 23 h, co-treated with 50 nM CITCO; series mostly up to 92.4 µM
# From the text: National Center for Advancing Translational Sciences [NCATS]
# NIH Chemical Genomics Center [NCGC]
# U.S. Environmental Protection Agency [EPA]
# National Institutes of Environmental Health Sciences [NIEHS]
# National Toxicology Program [NTP]
# U.S. Food and Drug Administration [FDA]
# The constitutive androstane receptor (CAR) is a nuclear receptor which regulates multiple drug metabolizing enzymes (DMEs) and transporters. Activating CAR will generally increase the transcription and subsequent translation of CYP2B6 and CYP3A4. These two DMEs represent about 50% of the drug metabolizing potential in the body. When CAR is deactivated, the metabolizing potential in the body will decrease, subsequently increasing the toxicity in the body or lowering the therapeutic potential of a pro-drug. Recently, there have also been studies performed indicating CARs role in energy metabolism and cancer therapy. Therefore, inhibiting CARs activity could have a potential effect on diabetes and cancer. Identifying environmental toxins and compounds which modulate CAR, through the use of the Tox21 10K compound collection, will be an important step in determining the toxicity and potential therapeutic effects these factors will have on the human body. To differentiate true CAR antagonists from cytotoxic substances, the assay is multiplexed with a cell viability assay.
# Tox21 Assay Protocol Summary:
# A double-stable (hCAR and CYP2B6-2.2kb) transfected cell line, derived from human hepatoma (HepG2) cells, was utilized for the duration of the quantitative high-throughput screens. The HepG2-CYP2B6-hCAR cells were dispensed at 2500 cells/4 uL/well in 1536-well white solid bottom plates using a Multidrop Combi. After the assay plates were incubated at 37 C/5% CO2 for 4 hrs, 23 nL of compounds at 15 concentrations (from 5-48 columns) or positive control (from 1 to 4 columns) were transferred to the assay plates using a Pintool station. One uL of CITCO (final concentration = 50 nM) was added, using a Flying Reagent Dispenser, inside each well. After a 23 hr incubation period at 37 C/5% CO2, 1 uL of CellTiter-Fluor reagent was added into each well of the assay plates using a Flying Reagent Dispenser. The fluorescence intensity in the plates was then measured using a ViewLux plate reader.
row,SMILES,Potency
1,Cc1cc(C(=O)O)ccc1[N+](=O)[O-],inactive
2,CN1CCC(N(Cc2cccs2)c2ccccc2)CC1,inactive
3,CCCCC(CC)COC(=O)COc1ccc(Cl)cc1Cl (stereo not given),inactive
4,CC[N+](C)(CC)CCOC(=O)C(O)(c1ccccc1)C1CCCCC1 (stereo not given),inactive
5,C#Cc1cccc(Nc2ncnc3cc(OCCOC)c(OCCOC)cc23)c1,inactive
6,COC(=O)C1=C(C)NC(COC(N)=O)=C(C(=O)OC(C)C)C1c1cccc(Cl)c1Cl (stereo not given),inactive
7,CCCCCCCCCCCCCCCCCCOS(=O)(=O)O,inactive
8,COc1cc2nc(N(C)CCCNC(=O)C3CCCO3)nc(N)c2cc1OC (stereo not given),inactive
9,CCCCC(CC)CN1C(=O)C2C3C=CC(C3)C2C1=O (stereo not given),inactive
10,CN(C)CCCN1c2ccccc2Sc2ccccc21,inactive
11,CN1CCC(=C2c3ccccc3Sc3ccccc32)CC1,inactive
12,C[C@@H](c1ncncc1F)C(O)(Cn1cncn1)c1ccc(F)cc1F (stereo not given in full),inactive
13,CO[C@@H]1[C@H](OC(=O)/C=C/C=C/C=C/C=C/C(=O)O)CC[C@]2(CO2)[C@H]1[C@@]1(C)O[C@@H]1CC=C(C)C,inactive
14,COCCCN1CCC(NC(=O)c2cc(Cl)c(N)c3c2OCC3)CC1,inactive
15,CCC(Cl)CCC(Cl)C(Cl)CC(Cl)C(Cl)C(Cl)CCl (stereo not given),inactive
16,CCc1c(C(=O)NN2CCCCC2)nn(-c2ccc(Cl)cc2Cl)c1-c1ccc(Br)cc1,inactive
17,O=C(O)CC(=O)C(=O)O,inactive
18,CC(C)O.CC(C)O.CCOC(=O)/C=C(\C)O.CCOC(=O)/C=C(\C)O.[Ti],inactive
19,CCCCCCCCCCCCCCCCOS(=O)(=O)O,inactive
20,COc1ccc(C(=O)c2ccc(OC)cc2O)c(O)c1,inactive

row,SMILES,Potency
1,O=C1CCC(=O)O1,inactive
2,CCOC(=O)Cc1cccc2ccccc12,inactive
3,COc1ccc2cccc(CCNC(C)=O)c2c1,inactive
4,CCOCC(O)COc1ccc(NC(=O)CC[S+](C)C)cc1 (stereo not given),inactive
5,NCC(=O)CCC(=O)O,inactive
6,CCC(C)(C)CC,inactive
7,CCCCC(=O)OCC(=O)[C@H]1[C@H](C)C[C@H]2[C@@H]3C[C@H](F)C4=CC(=O)C=C[C@]4(C)[C@@]3(F)[C@@H](O)C[C@@]21C,inactive
8,CN(C)CCOC(c1ccccc1)c1ccc(Br)cc1 (stereo not given),inactive
9,CC(CC=O)c1ccccc1 (stereo not given),inactive
10,O=C(O)C(S)C(S)C(=O)O (stereo not given),inactive
11,CCC(C)O (stereo not given),inactive
12,CC1=CCCC(C)(C)C12CCC(C)O2 (stereo not given),inactive
13,C=C(C)C(=O)OCCO,inactive
14,COc1cc2c(cc1OC)C(C(C(=O)N(CCc1ccc(OC)c(OC)c1OC)CCc1ccc(OC)c(OC)c1OC)c1ccccc1)=NCC2 (stereo not given),inactive
15,CC(C)(C)OCC1CO1 (stereo not given),inactive
16,CCCCCC[C@@H](O)C/C=C\CCCCCCCC(=O)OC,inactive
17,C#CCN(C)CCCOc1ccc(Cl)cc1Cl,inactive
18,CCOC(=O)C1=C[C@]2(CC)CCCN3CCc4c(n1c1ccccc41)[C@@H]32,inactive
19,CC(=O)c1cccc([N+](=O)[O-])c1,inactive
20,CN1Cc2cc(C(=O)N3CCC(C4CCNCC4)CC3)ccc2NC(CC(=O)O)C1=O (stereo not given),inactive
